Source: the supplement of paper PMC12632987

target: UCHL1, P09936; assay: median log2 fold change of GCK-ALFA target abundance (FLAG IP / Myc IP barcode read proportion) (log2 ratio); each designed protein is fused to an ALFA-tag nanobody in HEK293 cells to bring the named protein to FLAG-tagged glucokinase (GCK); Myc marks an untargeted standard; higher = target protein stabilised (more abundant); details: target protein: 3xFLAG-MCP-GCK-ALFA reporter; HEK293 landing pad (RPLP)
In short: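 Sequencing of reverse-transcribed, amplified circular RNA barcodes from anti-FLAG and anti-Myc immunoprecipitates provided the readout for an ALFA-nanobody-fused binder library recombined into HEK293 landing-pad cells. Those cells were induced with 2 μg mL^−1 doxycycline, transfected with a plasmid expressing a FLAG-tagged target and a Myc-tagged standard, and lysed after 48 h. Target abundance is the per-binder median log2 ratio of FLAG to Myc barcode read proportions. Only barcodes at a proportion of ≥10^−7 in both replicates and binders with ≥3 barcodes per replicate were kept, with a 10^−6 pseudocount added before the two replicates were pooled.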

Sequence of UCHL1, P09936 (P09936 whole entry, looked up, the tested form may be a part): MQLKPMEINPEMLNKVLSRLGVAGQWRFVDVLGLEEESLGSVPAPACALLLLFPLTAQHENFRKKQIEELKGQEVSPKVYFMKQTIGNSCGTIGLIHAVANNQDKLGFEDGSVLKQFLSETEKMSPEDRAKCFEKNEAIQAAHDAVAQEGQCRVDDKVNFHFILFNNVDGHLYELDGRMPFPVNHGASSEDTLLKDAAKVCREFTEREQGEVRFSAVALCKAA

Binder	median log2 fold change
uchl1_143_7455 (protein) GHHMLEVEKIEIEVEETDTPEEIKKKIMEAMKKAVAKGKAIEIIITVPPDANFRLMVNTVAKRAAREFAKEYKDKLKYLKIYARDKETGKEDLIAEIVNP	0.157
uchl1_143_7466 (protein) GPAPVPVLRVERTWTADTTLEEVLALLREAAERAIKEGKDLEVIFTVSPDPNHRLRANTLARRAGKEITQELGKRIRRLRVLLRDAETGKVDLIYEHDGR	0.0958
uchl1_143_7467 (protein) GPAAEPVLEVTIRVTRDTTPEELRARLLAAIDEAIAAGKALKITIEIPPDANLRVMVNTVAKRVAREVAKARGAELKRLVILGRDSATGKEQVLAEVVNP	-0.119
uchl1_143_7464 (protein) GSAPRPVIHLERTLSADTTLEEVEALVREAAELSVETGAPVVLTFTVSGDPNHRLRAHTMLRRAARRVIQELADRIPELRVLLRDEKTGKTQLIAHFDNR	0.163
uchl1_143_7469 (protein) APEPIEHIEVTIEVAETDTFEEIHARISAAIDAAIALGRRTELTIRLVVPTTASANLRVMVNTAARRALREHADHLEDASISGEQRPGKAVLVIRVLTKA	0.139
uchl1_143_7459 (protein) GSPEEEVEVIEVTIEPTDTPEQIREKITKALKEAVELEKDTRIVITVPPDPNLKLMVNTVARRELKKIAQEYPEKTKTITVEARDAETGKVDLLAEYVKE	0.347
uchl1_143_7458 (protein) GLEAIPVLEVHLRVTPADTPEEIRARLMAAIEEAAAAGKALRIVITVEGDANLRVMVGNVAKRVAREAARRYGATLPSLTIVARDAETGREQLLAEADFR	0.147
uchl1_143_7456 (protein) PPAPVPVHRVTIEVTREDTPEEIRARLEAAVAEAAAAGAALEITVVVTSDPNVRVMANTVARRVAREAARRYRDTLPSLRIVLRDRETGKEQLIAEADFR	0.0928
uchl1_143_7468 (protein) GPAVEPVETVTITVTPDTTPEELRARLLAAIDAALAAGKALTITIVVPPDANLRVMANTVAKRVAREVARAHGDRLRRLTIRARDAATGKTQLLAEVVNP	0.11
uchl1_143_7470 (protein) GRPTPPTLTVNLTFDETTTPEEIRAALNAAIDEAAAAGKNLTITITVPADSNKRLMVTTVARRVAREAAKRYRDKLPELRILATDAATGKTQLIAEYVNE	0.272
uchl1_143_7461 (protein) ALEPLPVQKTTIEVSESDTPEEIYERIKAAIEAAIAAGKAAEVTIVVPPDPNVRVMVNNVAKRAAREVAQEHADKVKRITINLTDKETGKTEVVAEVVRP	0.242
uchl1_143_7457 (protein) GPEVVPVRRVEITVTRADTPEEIEARLLAAVREAAAAGEALLITITVEGDANLRVMVGNVAKRVARRAAREYGDTLPSLRIIARDAETGKEQLLAEVDNR	0.225
uchl1_143_7465 (protein) GSMHMETLTVERTMTEDTTLEEVYALLEEAAKKAIAEGKDLVVIFTVSSDPNHRLRANTLARRAARRIIQEYGKEIRRLEVLLRDAETGKVDLIALHDGR	0.138
uchl1_143_7463 (protein) EEVELEVIHIEVTLTEDTTLEEVRALVEEAARLSIETGKHVVLTATVSNDPNHRLRANTMLRRAAREVIQERGAEIPKLVILLRDAETGKEDVIAEFDNR	0.184
uchl1_143_7460 (protein) GAAPLPVLRTTIEVSEEDTPEEIYARIKAAIEEAIAAGKAAEVTIVVPPNPNVRVMVNNVAKRAARDVAKEYAGKVKEIRIYLEDRETGKRQLVAEVVNP	0.0504
uchl1_143_7462 (protein) GAPALPVLRTTIEVTREDTPEEIHARIVAAIREAIAAGKAAEVTIVVPPDPNVRVMVNNVAKRAAREVAQEHADAVKRITIRLRDRETGRTQLVALVERP	0.133
